# Screen size: about 290,000 compounds; about 890 (0.31%) were called active. No stated cut-off is given here; in the data, active means inhibition mostly above about 52% (no sharp cut-off); inactive means mostly below about 76%. The full list was thinned out, with actives kept by preference.
# Experiment: cell-free HIV fusion peptide-binding blockers – biochemical, uHTS, fluorescence dequenching, primary screen (AID 1986)
# Conditions: 30 min, stronger effect = higher value
# [1] = measured here: repeat confirmation average inhibition, at 18.6 µM
SMILES,inhibition (at 20 µM),inhibition [1] [%]
CC(C(=O)Nc1ccc(O)cc1C(=O)O)N1C(=O)/C(=C\c2cccs2)SC1=S (stereo unspecified),50.1% (inactive),46.3
CCC(C)N1C(=O)/C(=C/c2c(NCCCOC(C)C)nc3c(C)cccn3c2=O)SC1=S (stereo unspecified),75.6% (active),144
C[C@H](NC(=O)c1nc[nH]c1C(=O)NC(c1ccccc1)c1ccccc1)C(=O)OCc1ccccc1,2.7% (inactive),
Cc1[nH]c2ccccc2c1C(=O)C(=O)NCCc1c[nH]c2ccccc12,0.7% (inactive),
CN(C)[C@@H]1C(=O)C(C(N)=O)=C(O)[C@@]2(O)C(=O)C3=C(O)c4c(O)ccc(Cl)c4[C@@H](O)[C@H]3C[C@@H]12,58.4% (active),
CCC(C)[C@H](NC(=O)[C@@H]1Cc2c([nH]c3ccccc23)C2c3ccccc3C(=O)N21)C(=O)N1CCC[C@@H]1C(=O)O (stereo partly specified),6.9% (inactive),
CC(C)(C)C(=O)Nc1ccc(C(=O)Nc2cccc(Oc3ccc(C(=O)O)c(C(=O)O)c3)c2)cc1,37.8% (inactive),
COc1ccc(-c2cc(C(=O)Nc3ccc(S(=O)(=O)Nc4onc(C)c4C)cc3)c3ccccc3n2)cc1,64.1% (inactive),40.8
Cc1ccc(/C=C2\Oc3c(ccc(O)c3CN3CCN(C)CC3)C2=O)cc1,45.4% (inactive),
CN(C)c1ncc(/C=C2/C(=O)NC(=S)N(C3CCCCC3)C2=O)cn1,32.3% (inactive),
O=C1c2ccccc2C(=O)N1Cc1cc(Cl)c(O)c([N+](=O)[O-])c1,-1.1% (inactive),
COC(=O)c1c(NC(=O)C2COc3ccccc3O2)sc2c1CCN(Cc1ccccc1)C2 (stereo unspecified),3.6% (inactive),
COc1ccc(OC)c(CN2CCN(S(=O)(=O)c3ccc(NC(C)=O)cc3)CC2)c1,-1.6% (inactive),
Cc1cc(/C=C(\C#N)c2nc3ccccc3[nH]2)c(C)n1C,54% (active),
CC1CCCN(S(=O)(=O)c2ccc([N+](=O)[O-])cc2)C1 (stereo unspecified),1.5% (inactive),
CCN(CC)c1nc2c3c(nc4c(c3c1C#N)CC(=O)N4c1ccc(Cl)cc1)NC(C)=N2,16.3% (inactive),
O=C(NCc1ccccc1Cl)NCc1ccccc1Cl,1% (inactive),
Cc1cc(Nc2ccccc2)n(C(=O)c2ccccc2)n1,-3% (inactive),
O=C(COC(=O)CCCOc1ccccc1)NNC(=O)c1ccc([N+](=O)[O-])cc1,-0.7% (inactive),
Nn1cnnc1SCC(=O)Nc1ccc2c(c1)OCO2,0.5% (inactive),
CCN1C(=O)c2cccc3c(S(=O)(=O)Nc4ccncc4)ccc1c23,3.5% (inactive),

SMILES,inhibition (at 20 µM),inhibition [1] [%]
Cc1ccn2c(Nc3ccccc3)c(-c3ccccn3)nc2c1,-2.6% (inactive),
CCOc1ccc(NC(=O)CN(C)C(=O)c2cccnc2SC)cc1OCC,0.9% (inactive),
COCCNC(=O)C(c1ccc(F)cc1)N(Cc1ccco1)C(=O)CCC(=O)Nc1ccccn1 (stereo unspecified),-1.2% (inactive),
CCOCCCNC(=O)/C(C#N)=C/c1ccc(C)o1,-0.3% (inactive),
CCN(CC)CCCC(C)Nc1c2ccc(Cl)cc2nc2ccc(OC)cc12 (stereo unspecified),62.2% (active),
COc1ccc(/C=C2\N=C(C)OC2=O)cc1OC,0.7% (inactive),
COc1cc(/C=C2/C(=N)N3N=C(C)SC3=NC2=O)ccc1OS(=O)(=O)c1ccc(C)cc1,13.4% (inactive),
O=C(CCN1C(=O)S/C(=C/c2ccccc2)C1=O)Nc1ccc(C(=O)O)c(O)c1,29.4% (inactive),
CCOC(=O)CCSc1nc(C(C)(C)C)cc(C(F)(F)F)c1C#N,-0.1% (inactive),
COc1ccc(O)c(C(=O)c2cnc3nc4ccccc4n3c2)c1,28.4% (inactive),
CCOc1cc(/C=N/NC(N)=O)ccc1OCC(=O)Nc1ccc(C)c(C)c1,-2% (inactive),
COc1ccc(CNC(=O)Oc2ccccc2)cc1Cl,-0.6% (inactive),
O=c1c(-c2nc3ccccc3o2)c2oc3ccccc3n2c2ccccc12,-2.3% (inactive),
N#Cc1c(N)sc2c1CCN(CCc1ccccc1)C2,8.1% (inactive),
O=C(NCc1ccc2c(c1)OCO2)c1ccc(CSCc2ccccc2Cl)o1,0.4% (inactive),
CCN1CC=C2C(C#N)=C(N)C(C#N)(C#N)C(CCc3ccccc3)C2C1 (stereo unspecified),-0.3% (inactive),
CCOC(=O)CNC(=O)CNC(=O)Cn1ccc2ccccc2c1=O,-0.8% (inactive),
CCOc1cc(-c2nc(-c3ccncc3)no2)cc(OCC)c1OCC,0.5% (inactive),
CCn1cc(C(=O)N2CCCC2)c(=O)c2cc(S(=O)(=O)N3CC(C)CC(C)C3)ccc21 (stereo unspecified),1.1% (inactive),
O=S(=O)(c1ccccc1)N1CCN(c2nnc(-c3ccccc3)c3ccccc23)CC1,0% (inactive),
CC(C)(C)c1ccc(C(=O)Nc2sc3c(c2C(=O)O)CCC3)cc1,50.9% (active),

SMILES,inhibition (at 20 µM),inhibition [1] [%]
CCc1cc[n+](-c2nc3ccccc3nc2[N-]S(=O)(=O)c2ccc(Br)s2)cc1,96.6% (active),
O=C(O)CCCN1C(=O)/C(=C\c2ccc(-c3nc4ccccc4s3)o2)SC1=S,69.3% (active),
COc1ccc(N2CC(O)=C(c3n(C)c4ccccc4[n+]3C)C2=N)cc1,1.6% (inactive),
CC(C)C(=O)NNC(=O)c1csc(-c2cccs2)n1,0% (inactive),
CC(=O)N(C(C)=O)N1C(=O)c2cccc3c(N4CCOCC4)ccc(c23)C1=O,100% (active),
c1cc(CNc2ccc3c(c2)OCO3)ccn1,4.7% (inactive),
COc1cc(OC)c(OC)cc1CNCCNC(=O)c1ccco1,1.1% (inactive),
CN(C)CCCN1C(=O)C2CCc3[nH]c4ccccc4c3C2C1=O (stereo unspecified),-1% (inactive),
O=C(NC1CCCC1)C(c1ccncc1)N(C(=O)c1csnn1)c1ccc(F)cc1 (stereo unspecified),0.5% (inactive),
CC(C)Cn1c(N)c(C(=O)COC(=O)c2ccncc2)c(=O)n(C)c1=O,0.1% (inactive),
COC(=O)c1ccc(COc2ccccc2/C=N/Nc2cccc(C(=O)O)c2)cc1,37% (inactive),
CCOC(=O)c1c(O)c2ccccc2oc1=O,-0.2% (inactive),
COc1ccccc1CN(C)C(=O)CNC(=O)c1cccc(Cl)c1,0.2% (inactive),
O=C1C=C(O)c2cccc3cccc1c23,9% (inactive),
COC(=O)c1cc(=O)c2cccc(OC)c2[nH]1,-2.4% (inactive),
COc1ccc(/C=C2\SC(c3ccc(C)cc3)=NC2=O)cc1OC,97.6% (active),176
Oc1ccc(N=C/C=C/c2cccc(Br)c2)cc1-c1nc2ccccc2s1,61.8% (inactive),5.5
CCN1CCN(Cc2c(O)ccc3c2O/C(=C\C=C\c2ccccc2OC)C3=O)CC1,149% (inactive),
COc1cc(OC)c(-c2c3cc(O)c(=O)cc-3oc3cc(O)c(O)cc23)cc1OC,82.9% (active),

# Reference: PubChem BioAssay AID1986 (Sanford-Burnham Center for Chemical Genomics, 2009)
